Source: PubChem (The Scripps Research Institute Molecular Screening Center)
Compounds with a hit are over-represented: about 1.3% of the library has one in this group of screens.
LYPLA2 counter = LYPLA2 inhibitors, primary screen, counter-screen for PME1 inhibitor project, biochemical, fluorescence polarization, FP-Rh probe ABPP; Acyl-protein thioesterase 2 (Homo sapiens), O95372; recombinant LYPLA2; inhibition, % at 5.9 µM; 320,000 compounds, 0.38% hits; AID 2177, 2009;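 active = inhibition above the screen-wide mean plus 3 SD, limit set per campaign, cut at about 26% in these data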;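 note: 0% = LYPLA2 with DMSO and 100% = wells lacking LYPLA2 enzyme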
Target sequence (O95372 whole entry, looked up): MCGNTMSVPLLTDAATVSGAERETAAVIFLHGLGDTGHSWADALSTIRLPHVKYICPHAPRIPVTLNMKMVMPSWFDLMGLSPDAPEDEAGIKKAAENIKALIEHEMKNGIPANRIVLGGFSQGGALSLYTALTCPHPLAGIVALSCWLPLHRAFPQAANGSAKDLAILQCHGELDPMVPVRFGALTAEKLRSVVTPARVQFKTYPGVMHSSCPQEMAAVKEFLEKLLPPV
PREPL inh = PREPL enzyme inhibitors, primary screen, biochemical, fluorescence polarization; 320,000 compounds, 0.68% hits; recombinant PREPL, fluorescence polarization activity-based probe; inhibition, % at 5.96 µM; Prolyl endopeptidase-like (Homo sapiens), Q4J6C6; in the data active = inhibition above about 43%;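 note: 0% = enzyme with DMSO and 100% = wells lacking enzyme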
Fam108B inh = mouse Fam108B serine hydrolase inhibitors, primary screen, counter-screen for RBBP9 inhibitor project, biochemical, fluorescence polarization. recombinant Fam108B, FP-Rh probe fluorescence polarization. inhibition, % at 9.51 µM. 300,000 compounds, 0.33% hits;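 active = inhibition above the screen mean inhibition plus 3 SD, computed separately per campaign, cut at about 18% in these data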;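 note: inhibitors lower polarization as less probe binds the enzyme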
LYPLA1 counter = LYPLA1 inhibitors, primary screen, counter-screen for PME1 inhibitor project, biochemical, fluorescence polarization, FP-Rh probe ABPP | Acyl-protein thioesterase 1 (Homo sapiens), O75608 | recombinant LYPLA1 | inhibition, % at 5.9 µM | 320,000 compounds, 0.16% hits | AID 2174, 2009;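 active = inhibition above the mean of all tested compounds plus 3 SD, set per campaign, cut at about 14% in these data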;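 note: inhibitors block serine hydrolase probe labeling of LYPLA1 so polarization falls; 0% = enzyme with DMSO and 100% = wells lacking LYPLA1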
Target sequence (O75608 whole entry, looked up): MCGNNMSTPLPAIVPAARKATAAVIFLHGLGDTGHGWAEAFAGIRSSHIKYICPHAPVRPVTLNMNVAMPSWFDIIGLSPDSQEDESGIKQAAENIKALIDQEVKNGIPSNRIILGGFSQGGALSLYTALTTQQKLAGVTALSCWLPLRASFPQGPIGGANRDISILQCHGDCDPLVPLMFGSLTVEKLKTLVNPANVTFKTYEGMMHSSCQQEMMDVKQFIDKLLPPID
PME-1 inh = PME-1 inhibitors via competitive probe labeling, primary screen, biochemical, fluorescence polarization, FP-Rh probe, HTS. recombinant PME-1. AID 2130, 2009. inhibition, % at 5.9 µM. 320,000 compounds, 0.53% hits. Protein phosphatase methylesterase 1 (Homo sapiens), Q9Y570;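 active = inhibition above the campaign mean of all compounds plus 3 SD, cut at about 26% in these data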;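 note: competitive labeling of PME-1 active site by serine hydrolase directed probe; 0% = PME-1 with DMSO and 100% = wells lacking PME-1 enzyme; inhibitors block probe labeling so polarization falls and inhibition rises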
Fam108b inh conf = mouse Fam108b serine hydrolase inhibitors, confirmation, counter-screen for RBBP9 inhibitor project, biochemical, fluorescence polarization, triplicate; 930 compounds, 44% hits; shares compounds with Fam108B inh; recombinant Fam108b, FP-Rh probe fluorescence polarization; inhibition, % at 9.51 µM; AID 1978, 2009;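 active = inhibition above a limit from the primary screen, the mean over all compounds plus 3 SD, cut at about 19% in these data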;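 note: 0% = median of active Fam108b wells and 100% = catalytically dead S170A mutant; inhibitors free the probe so polarization falls as inhibition rises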
Fam108b ABPP HTS = inhibition of mouse Fam108b by HTS hits, late-stage follow-up, biochemical, gel-based ABPP, soluble recombinant form; AID 588649, 2011; fluorophosphonate probe; inhibition, % at 20 µM; 260 compounds, 44% hits; shares compounds with Fam108B inh; in the data active = inhibition above about 40%
* hit, by the source's call; . = no result given.

SMILES	LYPLA2 counter	PREPL inh	Fam108B inh	LYPLA1 counter	PME-1 inh	Fam108b inh conf	others
CCOC(=O)c1c(C)[nH]c(C(=O)N/N=C\c2ccccc2O)c1C	-1.9	11.6	18.8*	-11.2	3.7	-9.7
COc1cccc(C=NNC(=O)c2[nH]c(C)c(C(=O)NN=Cc3cccc(OC)c3O)c2C)c1O	.	.	.	.	.	.	Fam108b ABPP HTS=95.0*
CN(C)S(=O)(=O)c1cccc(NC(=O)c2c[nH]c3ccccc23)c1	-34.1	19.8	125.7*	-14.7	-14.6	-18.5
COc1ccc(/C=C/c2nc3cc(-c4ccccc4)ccc3o2)cc1O	-5.1	23.0	9.2	-11.3	-3.2	.
Cc1ccc(C)c(-n2c3nc(=O)[nH]c(=O)c-3cc3cc([N+](=O)[O-])ccc32)c1	10.0	20.3	26.2*	5.7	36.0*	34.9*	Fam108b ABPP HTS=70.0*
CCCOc1ccc(C2C3=C(Nc4nc(N)[nH]c(=O)c42)c2ccccc2C3=O)cc1 (centres undefined)	-5.9	15.0	22.7*	-13.6	12.5	19.2*
O=C(NCCCN1CCOCC1)c1cc(S(=O)(=O)N2CCOCC2)ccc1Cl	.	9.4	.	.	.	.
Cc1cc(C)c(Nc2cc(S(=O)(=O)O)c(N)c3c2C(=O)c2ccccc2C3=O)c(C)c1	27.3*	57.4*	69.5*	55.0*	63.9*	92.8*
COc1cccc(C(=O)/C=C/Nc2ccc(S(=O)(=O)Nc3cccc(C(C)=O)c3)cc2)c1	-15.8	-5.4	21.7*	-19.8	-3.3	-11.4
COc1ccc(N2CCN(C(=O)CNC(=O)c3cccc(Br)c3)CC2)cc1	3.9	18.0	0.4	1.2	4.9	.
CC(=O)N[C@H]1[C@H](OC2CCCCC2)O[C@H](COC(C)=O)[C@@H](OC(C)=O)[C@@H]1OC(C)=O	-0.7	4.2	-3.8	3.6	-4.9	.
CCOC(=O)CSc1nc2c(sc(=S)n2-c2ccccc2OC)c(=O)n1Cc1ccco1	-4.3	5.5	19.1*	-3.4	25.6	6.6
CN1/C(=C\C=Nc2ccc3ccccc3c2)C(C)(C)c2ccccc21	-2.9	41.8	2.5	-4.2	4.4	.
CCN(CC(=O)Nc1c(F)cccc1F)C(=O)CN(C)S(=O)(=O)c1ccc(F)cc1	2.6	-5.8	-1.1	0.7	2.1	.
COc1ccc(NC(=O)C(C)Sc2nnc(C3CC3)n2C2CC2)cc1 (centres undefined)	5.8	12.7	.	0.4	-2.8	.
O=C1CCC(C(=O)OCc2cc(=O)oc3ccc4ccccc4c23)=NN1	2.2	2.4	2.4	0.4	-1.9	.
COc1ccc(-n2nc3c(N4CCC(C(=O)NCc5ccco5)CC4)nnc(C)c3c2C)cc1	2.9	23.2	1.6	-1.4	-7.6	.
Cc1[nH]c2ccccc2c1/C=N/Nc1ccccc1[N+](=O)[O-]	3.7	51.4*	22.3*	2.8	46.8*	-7.6
Cc1cc(F)ccc1NC(=O)CCc1ccc(S(=O)(=O)N2CCOCC2)cc1	3.5	3.0	.	1.3	1.4	.
O=[N+]([O-])c1ccc(-c2nc(-c3cccs3)c(-c3cccs3)[nH]2)cc1	-8.1	16.5	23.7*	-22.5	41.6*	20.5*
CCOC(=O)c1ccc(NC(=S)NCCc2ccc(F)cc2)cc1	-18.3	4.1	-11.7	-12.1	-6.8	.
Cc1ccc(N=Nc2ccc3ccccc3c2O)cc1	-0.2	-2.1	28.5*	3.6	-4.7	8.6
Fc1ccc(-c2nc(-c3cccs3)[nH]c2-c2ccc(F)cc2)cc1	15.4	6.0	19.0*	3.8	15.0	6.2
Cc1cc(C(=O)N/N=C/c2cc(N=Nc3ccccc3)ccc2O)n[nH]1	5.2	13.2	20.2*	-9.4	6.7	11.1
O=C(NC1CCCCC1)c1sc(=S)n2c1[nH]c(=O)c1ccccc12	5.1	30.1	35.4*	2.2	20.4	32.2*	Fam108b ABPP HTS=85.0*
SMILES	LYPLA2 counter	PREPL inh	Fam108B inh	LYPLA1 counter	PME-1 inh	Fam108b inh conf	others
COc1ccccc1NC(=O)c1cc2ccccc2o/c1=N\O	11.3	-1.8	-5.7	2.1	-2.7	.
Nc1nc(CSc2nc3ccccc3s2)nc(Nc2ccccc2)n1	-18.8	-43.8	-14.3	-15.5	-56.8	.
NN=C(c1cccc([N+](=O)[O-])c1)c1cccc([N+](=O)[O-])c1	3.8	11.0	1.3	1.6	6.0	.
COc1ccc([C@@H]2CC=C(C(=O)O)[C@H](c3ccc(Cl)cc3)N2S(=O)(=O)c2ccc(C)cc2)cc1OC	0.0	-1.6	2.6	1.8	0.1	.
COC(=O)N/N=C/c1cc(N=Nc2ccccc2)ccc1O	0.0	-20.8	4.5	-0.8	3.3	.
CCN(CC)C(=O)CSc1nc2cc3c(cc2c(=O)n1Cc1ccc2c(c1)OCO2)OCO3	2.3	5.2	3.4	-0.9	0.8	.
Cc1ccc(C)c(N2CCN(C(=O)c3ccc(CSc4nc5ccncc5[nH]4)cc3)CC2)c1	0.0	-12.2	-4.0	-0.6	-9.8	.
COc1cc2cc(-c3ccc(O)cc3O)nc(C)c2cc1OC	7.4	32.4	19.6*	4.5	15.7	20.9*
Cc1cc(NS(=O)(=O)c2ccc(Nc3nc(-c4ccc(O)cc4)cs3)cc2)no1	5.1	13.8	25.8*	6.7	2.9	-70.3
CCCCNC(=O)c1sc(=S)n2c1[nH]c(=O)c1ccccc12	6.7	16.6	26.8*	5.2	16.7	32.4*	Fam108b ABPP HTS=25.0
c1cc2c3c(cccc3c1)NC(c1ccc3c(c1)OCO3)N2	-3.5	9.9	24.0*	-8.4	22.8	4.4
CCOC(=O)c1c(C)[nH]c(C(=O)N/N=C/c2cc([N+](=O)[O-])ccc2O)c1C	2.6	4.4	1.9	-2.1	-0.7	.
Cc1cccc2c(N=O)c(O)[nH]c12	12.1	41.4	27.5*	7.2	53.1*	24.1*
COc1ccccc1NC(=O)C(C)OC(=O)CCCOc1ccccc1 (centres undefined)	-3.5	18.4	-1.9	1.3	-4.5	.
O=[N+]([O-])c1cccc(-c2nc(-c3cccs3)c(-c3cccs3)[nH]2)c1	7.6	16.7	26.3*	-4.0	32.0*	7.2
N=C1/C(=C\c2ccc(OC(=O)c3ccc(F)cc3)cc2)C(=O)N=C2SC(N3CCCC3)=NN12	0.2	33.5	-0.2	-3.2	11.8	.
Brc1ccc(C2Nc3cccc4cccc(c34)N2)s1	1.2	8.0	42.4*	-7.5	33.4*	28.5*
O=C(COc1ccc(Br)cc1)NCCNC(=O)c1ccccn1	0.8	-4.5	0.9	0.6	2.7	.
CCCCNC(=O)Oc1c(Br)cc2sc(=O)oc2c1Br	-2.4	17.9	25.7*	-1.0	-10.1	1.2
O=C(O/N=C\c1ccc(N2CCCCC2)c([N+](=O)[O-])c1)c1cccc(Cl)c1	15.0	15.8	3.4	3.8	1.9	.
O=c1[nH]n2c(=O)c3c([nH]c2c1N=Nc1cccc(Cl)c1)CCC3	4.5	26.8	20.8*	7.7	56.2*	14.8
